Measurements from PubChem BioAssay AID2653 (National Center for Advancing Translational Sciences (NCATS), 2010).
Results filed as inconclusive are left out. Activity calls are given as the source filed them. The call rests on the fitted dose curve; in most records, active means well fitted curve in the direction sought with a large enough effect; inconclusive means small, poorly fitted or top-dose-only effect, or another doubt; inactive means no such curve, though single readings can be large or run the other way.

assay: Secondary Assay for Activators of Human Pyruvate Kinase M2 isoform - Cell Titer Glo Cytotoxicity for Probe SAR; conditions: HeLa viability, CellTiter-Glo ATP luminescence, 24 h; series mostly up to 58.2 µM
In short: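 Cytotoxicity read as ATP content (CellTiter-Glo luminescence) in HeLa cells after 24 h compound exposure at 37 C, following 24 h pre-plating at 500 cells/well; doxorubicin as control.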

SMILES	outcome
Cc1cc2c(s1)c1cnn(Cc3ccccc3F)c(=O)c1n2C	inactive
Cc1ccc(NS(=O)(=O)c2cccc(Cl)c2)cc1C	inactive
N#Cc1cccc(NS(=O)(=O)c2ccc3c(c2)CCC(=O)N3)c1	inactive
Cc1ccc(NS(=O)(=O)c2ccc3c(c2)CCC(C)(C)O3)cc1C	inactive
CN=c1nc(-c2ccccc2)n(-c2ccccc2)s1	inactive
Cc1ccc(NS(=O)(=O)c2ccc3c(c2)CCC(=O)N3)cc1F	inactive
Cc1ccc(C)c(OC2=NS(=O)(=O)c3ccccc32)c1	inactive
Cc1ccc(NS(=O)(=O)c2cc3c(cc2Cl)CCC(=O)N3)cc1C	inactive
O=S(=O)(c1ccc2c(c1)OCCO2)N1CCN(S(=O)(=O)c2c(F)cccc2F)CC1	inactive
O=C1CCc2cc(S(=O)(=O)Nc3cccc(C(F)(F)F)c3)ccc2N1	inactive
Cc1ccc(Nc2c(-c3ccc(C)o3)nc3cccc(C)n23)cc1	inactive
Cc1ccc(-c2nc3cccc(C)n3c2Nc2ccc(F)cc2)o1	inactive
Cc1ccccc1OC1=NS(=O)(=O)c2ccccc21	inactive
Cc1ccc2nc(-c3ccc(C)o3)c(Nc3ccccc3)n2c1	inactive
Cc1ccc(OC2=NS(=O)(=O)c3ccccc32)cc1	inactive
Cc1ccc(NC(=O)c2ccc3c(c2)CCC(=O)N3)cc1C	inactive

SMILES	outcome
O=C1c2ccccc2C(=O)N1c1noc2ccccc12	inactive
Fc1ccccc1-c1ccc(-c2nc3ccc(Cl)cn3c2Nc2ccc(Cl)cc2)o1	inactive
Cn1c2cc(S(C)=O)sc2c2cnn(Cc3cccc(N)c3)c(=O)c21 (configuration not stated)	inactive
Cc1cc(NS(=O)(=O)c2ccc3c(c2)CCC(=O)N3)ccc1F	inactive
O=C1c2ccccc2C(=O)N1c1nccs1	inactive
Cc1ccc(NS(=O)(=O)c2ccc3c(c2)CCC(=O)N3)cc1	inactive
Cc1ccc2nc(-c3ccc(C)o3)c(Nc3ccc(F)cc3)n2c1	inactive
Cc1ccc(NS(=O)(=O)c2cc3c(cc2N(C)C)NC(=O)CC3)cc1C	inactive
Cn1c2cc(S(C)=O)sc2c2cnn(Cc3cccc(O)c3)c(=O)c21 (configuration not stated)	inactive
O=C1c2ccccc2C(=O)N1C1CCCCC1	inactive
O=C1CCc2cc(S(=O)(=O)Nc3cccc(Oc4ccccc4)c3)ccc2N1	inactive
CC(=O)Nc1ccc(S(=O)(=O)Nc2ccc(C)c(C)c2)cc1	inactive
Nc1cc(S(=O)(=O)N2CCN(S(=O)(=O)c3ccc4c(c3)OCCO4)CC2)ccn1	inactive
Cc1ccc(NS(=O)(=O)c2cc3c(cc2Br)NC(=O)CO3)cc1C	inactive
Cc1ccccc1NS(=O)(=O)c1ccc2c(c1)CCC(=O)N2	inactive
CC(=O)N1CCCc2cc(S(=O)(=O)Nc3ccc(C)c(C)c3)ccc21	inactive
